Assay results: PubChem BioAssay AID1159580 (chemical genetic matrix, 2015)
Among all 5,500 compounds or so, about 2,000 (36%) were called active. Inconclusive results (about 18%) are left out. No stated cut-off is given here; in the data, active means normalized growth mostly below about 0.91 (no sharp cut-off); inconclusive means no clear call, values can overlap the other calls; inactive means mostly above about 0.92. The list shows a part of the results.

Experiment: chemical genetic growth profiling, strain panel (AID 1159580);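 further: tested at 20 µM; growth read once vehicle control cultures reached saturation at 30 °C; 1 = growth at the plate median or of vehicle wells; lower values mean less growth of the strain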
Details: growth OD

Measured: normalized growth

Clc1ccc(CSC(Cn2ccnc2)c2ccc(Cl)cc2Cl)cc1 (stereo not given)
active: S. cerevisiae deletion strains, locus YJR075W, strain HOC1, hits give low values 0.0603 | S. cerevisiae deletion strains, locus YKL009W, strain mrt4, hits give low values 0.0877 | S. cerevisiae deletion strains, locus YKL068W, hits give low values 0.0746 | S. cerevisiae deletion strains, locus YKL085W, strain MDH1 (second series), hits give low values 0.0615 | S. cerevisiae deletion strains, locus YKL085W, strain MDH1, hits give low values 0.0615 | S. cerevisiae deletion strains, locus YKL160W, strain elf1, hits give low values 0.065 | S. cerevisiae deletion strains, locus YKL190W, strain CNB1, hits give low values 0.0451 | S. cerevisiae deletion strains, locus YKR001C, strain vps1, hits give low values 0.0681 | S. cerevisiae deletion strains, locus YKR026C, strain gcn3, hits give low values 0.0654 | S. cerevisiae deletion strains, locus YKR091W, strain srl3, hits give low values 0.0606 | S. cerevisiae deletion strains, locus YLL001W, strain dnm1, hits give low values 0.0654 | S. cerevisiae deletion strains, locus YLL026W, hits give low values 0.0574 | S. cerevisiae deletion strains, locus YLL041C, strain sdh2, hits give low values 0.0577 | S. cerevisiae deletion strains, locus YLR027C, strain aat2, hits give low values 0.0604 | S. cerevisiae deletion strains, locus YLR039C, strain RIC1, hits give low values 0.079 | S. cerevisiae deletion strains, locus YLR058C, strain SHM2, hits give low values 0.0452 | S. cerevisiae deletion strains, locus YLR102C, strain apc9, hits give low values 0.0588 | S. cerevisiae deletion strains, locus YLR113W, strain HOG1, hits give low values 0.116 | S. cerevisiae deletion strains, locus YLR221C, strain rsa3, hits give low values 0.0604 | S. cerevisiae deletion strains, locus YLR258W, strain gsy2, hits give low values 0.0614 | S. cerevisiae deletion strains, locus YLR262C, strain YPT6 (second series), hits give low values 0.0789 | S. cerevisiae deletion strains, locus YLR262C, strain YPT6, hits give low values 0.103 | S. cerevisiae deletion strains, locus YLR268W, strain sec22, hits give low values 0.0568 | S. cerevisiae deletion strains, locus YLR320W, strain mms22, hits give low values 0.0761 | S. cerevisiae deletion strains, locus YLR330W, strain CHS5, hits give low values 0.0514 | S. cerevisiae deletion strains, locus YLR342W, strain FKS1 (second series), hits give low values 0.0606 | S. cerevisiae deletion strains, locus YLR342W, strain FKS1, hits give low values 0.0676 | S. cerevisiae deletion strains, locus YLR357W, strain rsc2, hits give low values 0.12 | S. cerevisiae deletion strains, locus YLR370C, strain arc18, hits give low values 0.0635 | S. cerevisiae deletion strains, locus YLR371W, strain rom2, hits give low values 0.0606 | S. cerevisiae deletion strains, locus YLR384C, strain iki3, hits give low values 0.0593 | S. cerevisiae deletion strains, locus YLR418C, strain cdc73, hits give low values 0.0853 | S. cerevisiae deletion strains, locus YML016C, strain PPZ1, hits give low values 0.0444 | S. cerevisiae deletion strains, locus YML032C, strain rad52, hits give low values 0.0643 | S. cerevisiae deletion strains, locus YML120C, strain ndi1, hits give low values 0.0571 | S. cerevisiae deletion strains, locus YML124C, strain tub3, hits give low values 0.0572 | S. cerevisiae deletion strains, locus YMR058W, strain fet3, hits give low values 0.0638 | S. cerevisiae deletion strains, locus YMR078C, strain ctf18, hits give low values 0.0695 | S. cerevisiae deletion strains, locus YMR125W, strain sto1, hits give low values 0.0785 | S. cerevisiae deletion strains, locus YMR129W, hits give low values 0.0574 | S. cerevisiae deletion strains, locus YMR205C, strain PFK2, hits give low values 0.0897 | S. cerevisiae deletion strains, locus YMR223W, strain ubp8, hits give low values 0.0591 | S. cerevisiae deletion strains, locus YMR231W, strain pep5, hits give low values 0.146 | S. cerevisiae deletion strains, locus YMR263W, strain SAP30, hits give low values 0.0544 | S. cerevisiae deletion strains, locus YMR307W, strain GAS1, hits give low values 0.12 | S. cerevisiae deletion strains, locus YNL067W, strain RPL9B, hits give low values 0.0471 | S. cerevisiae deletion strains, locus YNL071W, strain lat1, hits give low values 0.0619 | S. cerevisiae deletion strains, locus YNL128W, strain TEP1, hits give low values 0.0608 | S. cerevisiae deletion strains, locus YNL183C, strain NPR1, hits give low values 0.000263 | S. cerevisiae deletion strains, locus YNL209W, strain ssb2, hits give low values 0.0676 | S. cerevisiae deletion strains, locus YNL233W, strain BNI4, hits give low values 0.0515 | S. cerevisiae deletion strains, locus YNL248C, strain rpa49, hits give low values 0.0789 | S. cerevisiae deletion strains, locus YNL250W, strain rad50, hits give low values 0.0722 | S. cerevisiae deletion strains, locus YNL271C, strain bni1, hits give low values 0.0682 | S. cerevisiae deletion strains, locus YNL298W, strain CLA4, hits give low values 0.0628 | S. cerevisiae deletion strains, locus YNL307C, strain MCK1, hits give low values 0.0686 | S. cerevisiae deletion strains, locus YNL322C, strain KRE1 (second series), hits give low values 0.0666 | S. cerevisiae deletion strains, locus YNL322C, strain KRE1, hits give low values 0.045 | S. cerevisiae deletion strains, locus YNR049C, strain mso1, hits give low values 0.0586 | S. cerevisiae deletion strains, locus YNR052C, strain pop2, hits give low values 0.0598 | S. cerevisiae deletion strains, locus YOL006C, strain TOP1, hits give low values 0.0991 | S. cerevisiae deletion strains, locus YOL012C, strain htz1 0.137 | S. cerevisiae deletion strains, locus YOL147C, strain pex11, hits give low values 0.0557 | S. cerevisiae deletion strains, locus YOR001W, strain rrp6, hits give low values 0.0726 | S. cerevisiae deletion strains, locus YOR061W, strain CKA2, hits give low values 0.0436 | S. cerevisiae deletion strains, locus YOR069W, strain VPS5, hits give low values 0.0456 | S. cerevisiae deletion strains, locus YOR070C, strain gyp1, hits give low values 0.0632 | S. cerevisiae deletion strains, locus YOR080W, strain dia2, hits give low values 0.0638 | S. cerevisiae deletion strains, locus YOR083W, strain WHI5, hits give low values 0.0689 | S. cerevisiae deletion strains, locus YOR106W, strain vam3, hits give low values 0.0699 | S. cerevisiae deletion strains, locus YOR136W, strain idh2, hits give low values 0.0693 | S. cerevisiae deletion strains, locus YOR144C, strain elg1, hits give low values 0.0562 | S. cerevisiae deletion strains, locus YOR184W, strain ser1, hits give low values 0.0618 | S. cerevisiae deletion strains, locus YOR231W, strain MKK1, hits give low values 0.102 | S. cerevisiae deletion strains, locus YOR265W, strain rbl2, hits give low values 0.0591 | S. cerevisiae deletion strains, locus YOR270C, strain vph1, hits give low values 0.111 | S. cerevisiae deletion strains, locus YOR290C, strain snf2, hits give low values 0.0745 | S. cerevisiae deletion strains, locus YOR316C, strain cot1, hits give low values 0.0584 | S. cerevisiae deletion strains, locus YPL051W, strain arl3, hits give low values 0.0666 | S. cerevisiae deletion strains, locus YPL078C, strain atp4, hits give low values 0.0762 | S. cerevisiae deletion strains, locus YPL106C, strain sse1, hits give low values 0.0973 | S. cerevisiae deletion strains, locus YPL240C, strain hsp82, hits give low values 0.0582 | S. cerevisiae deletion strains, locus YPL241C, strain CIN2, hits give low values 0.0455 | S. cerevisiae deletion strains, locus YPL256C, strain CLN2, hits give low values 0.113 | S. cerevisiae deletion strains, locus YPR119W, strain clb2, hits give low values 0.061 | S. cerevisiae deletion strains, locus YPR141C, strain kar3, hits give low values 0.0736 | S. cerevisiae deletion strains, locus YPR163C, strain tif3, hits give low values 0.067 | S. cerevisiae deletion strains, locus YPR167C, strain met16, hits give low values 0.0596 | S. cerevisiae deletion strains, strain wtn01, hits give low values 0.0571 | S. cerevisiae strains, strain wild type, hits give low values 0.0459
